In PubChem BioAssay AID1159580 (chemical genetic matrix, 2015):
Out of some 5,500 compounds screened, about 2,000 (36%) were called active. About 18% were inconclusive and are not listed. No stated cut-off is given here; in the data, active means normalized growth mostly below about 0.91 (no sharp cut-off); inconclusive means no clear call, values can overlap the other calls; inactive means mostly above about 0.92. This is one part of the list.

Assay: chemical genetic growth profiling, strain panel (AID 1159580);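 further: tested at 20 µM; growth read once vehicle control cultures reached saturation at 30 °C; 1 = growth at the plate median or of vehicle wells; lower values mean less growth of the strain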
Details: growth OD
[1] = S. cerevisiae deletion strains, locus YBR021W, strain FUR4, hits give low values
[2] = S. cerevisiae deletion strains, locus YBR229C, strain ROT2, hits give low values
[3] = S. cerevisiae deletion strains, locus YCL029C, strain bik1, hits give low values
[4] = S. cerevisiae deletion strains, locus YDL035C, strain GPR1, hits give low values
[5] = S. cerevisiae deletion strains, locus YDL074C, strain BRE1, hits give low values
[6] = S. cerevisiae deletion strains, locus YDL101C, strain DUN1, hits give low values
[7] = S. cerevisiae deletion strains, locus YDL185W, strain tfp1, hits give low values
[8] = S. cerevisiae deletion strains, locus YDL192W, strain arf1, hits give low values
[9] = S. cerevisiae deletion strains, locus YDR101C, strain arx1, hits give low values
[10] = S. cerevisiae deletion strains, locus YDR162C, strain NBP2, hits give low values
[11] = S. cerevisiae deletion strains, locus YDR318W, strain mcm21, hits give low values
[12] = S. cerevisiae deletion strains, locus YDR388W, hits give low values
[13] = S. cerevisiae deletion strains, locus YDR502C, strain sam2, hits give low values
[14] = S. cerevisiae deletion strains, locus YEL061C, strain CIN8, hits give low values
[15] = S. cerevisiae deletion strains, locus YER110C, hits give low values
[16] = S. cerevisiae deletion strains, locus YER155C, strain BEM2, hits give low values
[17] = S. cerevisiae deletion strains, locus YER167W, strain BCK2, hits give low values
[18] = S. cerevisiae deletion strains, locus YGL078C, strain dbp3, hits give low values
[19] = S. cerevisiae deletion strains, locus YGL086W, strain mad1, hits give low values
[20] = S. cerevisiae deletion strains, locus YGL248W, strain PDE1, hits give low values
[21] = S. cerevisiae deletion strains, locus YGR135W, strain pre9, hits give low values
[22] = S. cerevisiae deletion strains, locus YGR229C, strain SMI1, hits give low values
[23] = S. cerevisiae deletion strains, locus YGR252W, strain gcn5, hits give low values
[24] = S. cerevisiae deletion strains, locus YHR030C, strain SLT2, hits give low values
[25] = S. cerevisiae deletion strains, locus YHR079C, strain IRE1 (second series), hits give low values
[26] = S. cerevisiae deletion strains, locus YHR094C, strain hxt1, hits give low values
[27] = S. cerevisiae deletion strains, locus YHR129C, strain ARP1, hits give low values
[28] = S. cerevisiae deletion strains, locus YHR200W, strain rpn10, hits give low values
[29] = S. cerevisiae deletion strains, locus YIL066C, strain RNR3, hits give low values
[30] = S. cerevisiae deletion strains, locus YIL073C, strain SPO22, hits give low values
[31] = S. cerevisiae deletion strains, locus YIL125W, strain kgd1, hits give low values
[32] = S. cerevisiae deletion strains, locus YIR030C, strain dcg1, hits give low values
[33] = S. cerevisiae deletion strains, locus YJL095W, strain BCK1, hits give low values
[34] = S. cerevisiae deletion strains, locus YJL134W, strain LCB3, hits give low values
[35] = S. cerevisiae deletion strains, locus YJL168C, strain set2, hits give low values
[36] = S. cerevisiae deletion strains, locus YJL187C, strain SWE1 (second series), hits give low values
[37] = S. cerevisiae deletion strains, locus YJR043C, strain POL32, hits give low values
[38] = S. cerevisiae deletion strains, locus YKL009W, strain mrt4, hits give low values
[39] = S. cerevisiae deletion strains, locus YKL085W, strain MDH1 (second series), hits give low values
[40] = S. cerevisiae deletion strains, locus YKL085W, strain MDH1, hits give low values
[41] = S. cerevisiae deletion strains, locus YKR001C, strain vps1, hits give low values
[42] = S. cerevisiae deletion strains, locus YLR039C, strain RIC1, hits give low values
[43] = S. cerevisiae deletion strains, locus YLR058C, strain SHM2, hits give low values
[44] = S. cerevisiae deletion strains, locus YLR102C, strain apc9, hits give low values
[45] = S. cerevisiae deletion strains, locus YLR262C, strain YPT6, hits give low values
[46] = S. cerevisiae deletion strains, locus YLR268W, strain sec22, hits give low values
[47] = S. cerevisiae deletion strains, locus YLR330W, strain CHS5, hits give low values
[48] = S. cerevisiae deletion strains, locus YLR342W, strain FKS1 (second series), hits give low values
[49] = S. cerevisiae deletion strains, locus YLR371W, strain rom2, hits give low values
[50] = S. cerevisiae deletion strains, locus YLR418C, strain cdc73, hits give low values
[51] = S. cerevisiae deletion strains, locus YML016C, strain PPZ1, hits give low values
[52] = S. cerevisiae deletion strains, locus YML032C, strain rad52, hits give low values
[53] = S. cerevisiae deletion strains, locus YML124C, strain tub3, hits give low values
[54] = S. cerevisiae deletion strains, locus YMR078C, strain ctf18, hits give low values
[55] = S. cerevisiae deletion strains, locus YMR223W, strain ubp8, hits give low values
[56] = S. cerevisiae deletion strains, locus YMR307W, strain GAS1, hits give low values
[57] = S. cerevisiae deletion strains, locus YNL067W, strain RPL9B, hits give low values
[58] = S. cerevisiae deletion strains, locus YNL233W, strain BNI4, hits give low values
[59] = S. cerevisiae deletion strains, locus YNL250W, strain rad50, hits give low values
[60] = S. cerevisiae deletion strains, locus YNL271C, strain bni1, hits give low values
[61] = S. cerevisiae deletion strains, locus YNL298W, strain CLA4, hits give low values
[62] = S. cerevisiae deletion strains, locus YNL307C, strain MCK1, hits give low values
[63] = S. cerevisiae deletion strains, locus YNL322C, strain KRE1, hits give low values
[64] = S. cerevisiae deletion strains, locus YNR052C, strain pop2, hits give low values
[65] = S. cerevisiae deletion strains, locus YOL012C, strain htz1
[66] = S. cerevisiae deletion strains, locus YOL147C, strain pex11, hits give low values
[67] = S. cerevisiae deletion strains, locus YOR061W, strain CKA2, hits give low values
[68] = S. cerevisiae deletion strains, locus YOR069W, strain VPS5, hits give low values
[69] = S. cerevisiae deletion strains, locus YOR136W, strain idh2, hits give low values
[70] = S. cerevisiae deletion strains, locus YOR144C, strain elg1, hits give low values
[71] = S. cerevisiae deletion strains, locus YOR184W, strain ser1, hits give low values
[72] = S. cerevisiae deletion strains, locus YOR316C, strain cot1, hits give low values
[73] = S. cerevisiae deletion strains, locus YPR119W, strain clb2, hits give low values
[74] = S. cerevisiae deletion strains, locus YPR141C, strain kar3, hits give low values
[75] = S. cerevisiae deletion strains, locus YPR163C, strain tif3, hits give low values
[76] = S. cerevisiae deletion strains, locus YPR167C, strain met16, hits give low values
[77] = S. cerevisiae deletion strains, strain wtn01, hits give low values
[78] = S. cerevisiae strains, strain wild type, hits give low values

Measured: normalized growth

CC(=O)Oc1c(Cl)c(C)c2c(c1Cl)OC(=O)c1c(C)c(Cl)c(OC(C)=O)c(Cl)c1O2
inactive: [2] 1.02 | [4] 0.86 | [5] 0.79 | [6] 0.946 | [7] 1 | [11] 0.946 | [12] 0.932 | [14] 1.02 | [15] 0.992 | [17] 0.985 | [20] 0.926 | [21] 0.912 | [24] 0.922 | [25] 1.01 | [26] 1.01 | [27] 0.925 | [28] 0.966 | [29] 0.965 | [30] 1.03 | [31] 1.02 | [32] 0.934 | [33] 0.802 | [34] 1.04 | [35] 1.01 | [36] 0.913 | [37] 0.921 | [42] 0.715 | [43] 0.967 | [44] 1.01 | [45] 0.642 | [47] 0.922 | [48] 0.828 | [49] 1.01 | [51] 1.02 | [53] 1.02 | [54] 0.985 | [56] 0.613 | [58] 0.934 | [59] 0.98 | [60] 0.993 | [63] 1.02 | S. cerevisiae deletion strains, locus YOL006C, strain TOP1, hits give low values 0.734 | [65] 1.44 | [67] 0.988 | [68] 0.972 | [69] 0.976 | [72] 1.01 | [73] 1.01 | [74] 1.07 | [76] 0.942 | [78] 0.977
active: S. cerevisiae deletion strains, locus YAL013W, strain DEP1, hits give low values 0.895 | [1] 0.851 | [3] 0.853 | [8] 0.825 | [9] 0.883 | [10] 0.799 | [13] 0.878 | [16] 0.91 | [18] 0.856 | [19] 0.899 | [22] 0.65 | [23] 0.693 | [38] 0.678 | [39] 1.39 [resistant] | [40] 1.39 [resistant] | [41] 0.682 | [46] 0.847 | [50] 0.756 | [52] 0.853 | [55] 0.886 | [57] 0.846 | S. cerevisiae deletion strains, locus YNL153C, strain GIM3, hits give low values 0.858 | [61] 0.866 | [62] 0.771 | [64] 0.754 | [66] 0.916 | [70] 0.903 | [71] 0.652 | [75] 0.736 | [77] 0.856

COC(=O)c1c(C)c2c(c(C)c1OC)OC(=O)c1c(C)c(Cl)c(OC)c(Cl)c1O2
active: [38] 1.37 [resistant] | [39] 1.23 [resistant] | [40] 1.23 [resistant]
inactive: [1] 0.99 | [2] 1.01 | [3] 1.02 | [4] 1.03 | [5] 1.04 | [6] 1.02 | S. cerevisiae deletion strains, locus YDL134C, strain PPH21, hits give low values 1.01 | [7] 1.01 | [8] 1.02 | [9] 1 | S. cerevisiae deletion strains, locus YDR150W, strain NUM1, hits give low values 1.02 | [10] 1.03 | [11] 1.02 | [12] 1.02 | [13] 1.03 | [14] 1.01 | [15] 1.02 | [16] 0.998 | [17] 1.03 | [18] 1.01 | [19] 1.03 | [20] 1.01 | [21] 1.03 | [22] 1.06 | [23] 1.01 | [24] 1.02 | [25] 1.01 | [26] 1.02 | [27] 1.01 | [28] 1.02 | [29] 1.04 | [30] 1.09 | [31] 1.01 | [32] 1.01 | [33] 1.04 | [34] 1.01 | [35] 1.02 | [36] 1.03 | [37] 1.03 | S. cerevisiae deletion strains, locus YKL068W, hits give low values 1.04 | [41] 1.01 | [42] 1.06 | [43] 1.02 | [44] 1.01 | [45] 1.07 | [46] 1.02 | [47] 1.02 | [48] 1.05 | [49] 1.01 | [50] 1.03 | [51] 1.01 | [52] 1.01 | [53] 1.04 | [54] 1.01 | [55] 1.02 | [56] 1.04 | [57] 1.02 | S. cerevisiae deletion strains, locus YNL128W, strain TEP1, hits give low values 1.04 | [58] 1.02 | [59] 1.04 | [60] 1.02 | [61] 1.02 | [62] 1.01 | [63] 1.02 | [64] 1.02 | [65] 0.795 | [66] 1.01 | [67] 1.01 | [68] 1.01 | [69] 1.02 | [70] 1.01 | [71] 1.02 | [72] 1.02 | S. cerevisiae deletion strains, locus YPL055C, strain LGE1, hits give low values 1.04 | [73] 1.01 | [74] 1.02 | [75] 1.01 | [76] 1.02 | [77] 1.01 | [78] 1.02
